For 28 molecules, growth results are on record in PubChem BioAssay (NCI).

Common to all, as to experiment: NCI-60 one-dose screen, 48 h (100 = growth as untreated, 0 = no growth, -100 = all killed)
Holding throughout (conditions): 10 µM

The test system of test [1] is T-47D breast.
Test [2] concerns BT-549 breast.
The subject of test [3] is MDA-MB-435 melanoma.
The test system of test [4] is SW-620 colon.
The subject of test [5] is MCF7 breast.
Test [6] deals with HCT-116 colon.
Test [7] relates to HCC-2998 colon.
For test [8], the system named is KM12 colon.
The subject of test [9] is MDA-MB-468 breast.

About 83,000 compounds went through this panel and 20% of them were active in at least one assay; those are over-represented in the sample as a whole.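 Assay: single dose, 48 h. Readout: percent growth (0 = no net growth; negative = cell death). Active: <10.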 A number with no mark means an inactive call. Active and inactive are the calls of the source.

Consider `COc1ccc2nc(Nc3cccc(NC(=O)c4ccc(CN5CCN(C)CC5)c(C(F)(F)F)c4)c3)ccc2c1`, for which the growth in [1] was -25.9% (active); in test [2] it was -45.8% (active); in [3], -96% (active); in [4] it was -89.7% (active); in test [5], -97.1% (active); in test [6], -15.3% (active). Besides, the results for the growth in test [7] and in test [8] were -99.4% (active) and -68.1% (active), respectively.

Consider `COc1cccc(-c2nn(-c3ccccc3)cc2-c2ccnc(NCCCNC(=O)Nc3ccc(F)cc3)c2)c1`, for which the growth in [1] is 4.77% (active); in test [2], -20.6% (active); in [3] it was -59% (active); in [4], 14.5%; in test [5] it was -15.5% (active); in test [6] it was 6.26% (active). The figures for the growth in test [7] and in [8] were -25.1% (active) and 5.44% (active), respectively.

Turning to `COC(=O)CC1CC1C1Cc2c(nc(N(C)S(C)(=O)=O)nc2C(C)C)-c2ccc(F)cc21` (stereo not given), the growth was 63.8% in test [1]; 64.8% in test [2]; 87.2% in test [3]; 66% in test [4]; 67.1% in test [5]; 44.4% in test [6]. Moreover, the growth in test [7] was 101%; in [8], 76.2%.

With `COc1ccc(CN2[C@@H](C(=O)NCc3ccc(C(=O)NO)cc3)Cc3c([nH]c4ccccc34)[C@@H]2C)cc1`, the growth in test [1] is 13.9%; in test [2], 43.6%; in [3], -36.4% (active); in [4], -31.3% (active); in [5], 15.8%; in test [6] it was 9.97% (active). Besides, the growth in test [7] was 14.6%; in test [8], 20.4%.

For `O=C(CS(=O)(=O)c1oc(-c2ccc(Cl)cc2)nc1S(=O)(=O)c1ccccc1)N1CCCC1`, the growth is -66.9% (active) in test [1]; -3.43% (active) in test [2]; -41.8% (active) in [3]; -70.1% (active) in [4]; -70.1% (active) in test [5]; 0.106% (active) in test [6]. The growth in test [7] is 21.8%; in [8], 61.7%.

On to `O=C(Nc1cccc(C(F)(F)F)c1)c1cncc(C#Cc2cnc3cccnn23)c1`, for which the growth in test [1] is 13.5%; in [2], 15.4%; in test [3] it was 25.6%; in test [4] it was 34.3%; in test [5] it was 8.36% (active); in test [6] it was 15.4%. Moreover, the growth is 46.9% in [7] and 7.46% (active) in [8].

Turning to `OCCCNc1oc(-c2ccccc2)nc1[P+](c1ccccc1)(c1ccccc1)c1ccccc1`, the growth in test [1] was 7.19% (active); in test [2], -40.5% (active); in test [3], 6.46% (active); in [4] it was 11.5%; in [5], 0.534% (active); in [6], 7.82% (active). For the same molecule, the growth in test [7] was 2.5% (active); in test [8], -45.9% (active).

Consider `CC1(C)CC[C@]23CC[C@]4(C)[C@H](CC[C@@H]5[C@@]6(C)CC[C@H](N)C(C)(C)[C@@H]6CC[C@]54C)[C@H]2[C@H]1OC3=O`, for which the growth in [1] is -78.2% (active); in [2] it was -97.7% (active); in test [3] it was -96.2% (active); in test [4] it was -73.7% (active); in [5], -80.1% (active); in [6], -98.9% (active). For the same molecule, the growth is -92.2% (active) in [7], -86.6% (active) in test [8] and -95.6% (active) in test [9].

Consider `COc1ccc2nc(Cl)c(-c3cc(-c4ccccc4)nc(=S)[nH]3)cc2c1`, for which the growth was 76.4% in test [1]; 14.7% in test [2]; -27.6% (active) in test [3]; 78.9% in [4]; 65% in [5]; 66.4% in test [6]. Besides, the growth was 97.3% in test [7], 76.8% in test [8] and 76% in test [9].

On to `C=C[C@@]12CN3CC[C@]1(O)[C@@](C(=O)OC)(CO2)c1[nH]c2ccccc2c1C3`, for which the growth was 40.8% in [1]; 38.4% in test [2]; 32.7% in test [3]; 55% in test [4]; 42.6% in [5]; 57.9% in test [6]. Besides, the growth is 89.4% in [7], 78% in test [8] and -8.94% (active) in test [9].

Take `CCCCCc1ccc(S(=O)(=O)N(C(C)=O)c2cc(-c3csc(N(C)C(C)=O)n3)ccc2N2CCN(C)CC2)cc1`: the growth in test [1] was 30.4%; in [2] it was 73.9%; in [3], -97.4% (active); in test [4] it was -77.9% (active); in test [5], -73.1% (active); in test [6] it was -87.8% (active). The growth is -67.8% (active) in [7], 15.7% in test [8] and 20.9% in test [9].

For the molecule `COc1csc(/C=N/NC(=O)c2[nH]c3ccc(Br)cc3c2-c2ccccc2)c1`, the growth is 47.1% in [1]; 31.8% in test [2]; -43.6% (active) in test [3]; 17.9% in [4]; -3.06% (active) in [5]; -29.4% (active) in test [6]. Besides, the growth in test [7] is 7.87% (active); in test [8], 3.46% (active); in [9], -18% (active).

As for `C#Cc1ccc(S(=O)(=O)Nc2cccc(-c3csc(NC(C)=O)n3)c2)cc1`, the growth is 42.8% in test [1]; 55.7% in [2]; 51.5% in test [3]; 95.2% in [4]; 64.5% in test [5]; 77.9% in test [6]. The results for the growth in [7], in test [8] and in test [9] were 91.3%, 69.4% and 37.9%, respectively.

As for `COc1ccc(-c2nc(S(=O)(=O)c3ccc(C)cc3)c(S(=O)(=O)CC(=O)N(C)Cc3ccccc3)o2)cc1`, the growth in test [1] is -57.8% (active); in test [2], 72.6%; in [3], 32%; in test [4] it was 9.27% (active); in test [5], 7.73% (active); in [6], 6.34% (active). The results for the growth in test [7], in [8] and in [9] were 46.6%, 57.5% and -38.8% (active), respectively.

In the case of `O=C(CSc1nnc(-c2c[nH]c3ccccc23)n1-c1ccccc1)c1ccc(Br)cc1`, the growth in test [1] is 22%; in [2] it was 65.2%; in [3], 40.9%; in test [4], 79.8%; in [5] it was 53.4%; in test [6], 54.3%. In addition, the growth in test [7] is 31.7%; in [8] it was 34.6%; in test [9] it was 22%.

Regarding `O=C1NC(=NC23CC4CC(CC(C4)C2)C3)N/C1=C\c1ccc2ncsc2c1`, the growth in test [1] is -0.474% (active); in test [2] it was -11.5% (active); in test [3] it was 17.8%; in test [4] it was 5.03% (active); in [5], -9.76% (active); in [6], 14.1%. Moreover, the growth was 16.2% in test [7], 2.26% (active) in test [8] and -48.2% (active) in [9].

As for `Cc1cc(C)nc(/N=C(\N)Nc2ccc(S(=O)(=O)Nc3nc(C)cc(C)n3)cc2)n1`, the growth is 100% in [1]; 117% in test [2]; 109% in [3]; 109% in [4]; 95.1% in test [5]; 110% in test [6]. The growth was 113% in test [7], 111% in [8] and 106% in [9].

As for `COc1ccc(OC)c(-c2cc(-c3c[nH]c4ccccc34)nc(N)c2C#N)c1`, the growth in test [1] was 0.648% (active); in test [2], -25.4% (active); in test [3], -5.04% (active); in test [4], 6.61% (active); in test [5] it was 3.84% (active); in [6], -45.8% (active). Besides, the growth in test [7] is -37.1% (active); in test [8] it was -27.6% (active); in test [9], -9.53% (active).

For `O=S(=O)(Nc1ncccn1)c1ccc(-n2c(-c3ccccc3)nc(-c3ccccc3)c2-c2ccccc2)cc1`, the growth in test [1] is 52.2%; in [2] it was 69%; in test [3], 101%; in [4], 91.9%; in [5] it was 71.1%; in test [6] it was 86.4%. Further, the figures for the growth in [7], in test [8] and in [9] were 89.3%, 88.4% and 85.7%, respectively.

As for `COc1ccc(C(=O)/C=C/c2ccc(Cl)c(C(F)(F)F)c2)cc1S(N)(=O)=O`, the growth in [1] was -82.6% (active); in test [2] it was -82.3% (active); in test [3] it was -96.4% (active); in [4], -94.7% (active); in test [5], -93.6% (active); in test [6], -71.6% (active). In addition, the growth in [7] is -88.3% (active); in test [8] it was -43.7% (active); in [9], -93.4% (active).

For the molecule `Cc1nn(-c2ccccc2)c2ncn(CC(=O)N/N=C/c3c[nH]c4ccccc34)c(=O)c12`, the growth in test [1] is 83.2%; in [2], 99.4%; in test [3], 94.9%; in [4], 95.4%; in test [5], 68.7%; in test [6] it was 82.5%. Further, the growth was 114% in [7], 92.4% in test [8] and 102% in test [9].

Turning to `Nc1cc(-c2cccc(C(=O)NCc3ccc4c(c3)OCO4)c2)ccn1`, the growth in test [1] was 77.4%; in [2], 96.8%; in test [3], 102%; in test [4], 110%; in [5] it was 86.5%; in test [6] it was 95.1%. Further, the growth in test [7] was 103%; in [8], 106%; in test [9] it was 88.1%.

As for `Cc1ccc(C(=O)CSc2nnc(-c3c[nH]c4ccccc34)n2-c2ccccc2)cc1`, the growth in test [1] was 46.7%; in test [2], 22.4%; in test [3] it was 38.6%; in test [4] it was 19%; in test [5] it was 12.5%; in test [6], 7.68% (active). Further, the values for the growth in test [7], in [8] and in [9] were 66.4%, 51% and 48%, respectively.

On to `CSc1nc(-c2cccc(C)c2)c2cc(-c3ccccc3)n(C)c2n1`, for which the growth is 1.02% (active) in test [1]; -5.93% (active) in test [2]; -39.3% (active) in test [3]; 20.3% in test [4]; 5.57% (active) in test [5]; 13.5% in test [6]. The growth is 39.4% in [7], 6.5% (active) in test [8] and -29.2% (active) in [9].

Regarding `COc1ccccc1[C@H]1C(C(=O)c2ccc(Cl)cc2)C2(N[C@@H]1c1ccccc1)C(=O)Nc1ccc(Cl)cc12` (stereo not given in full), the growth was 5.84% (active) in test [1]; -1.27% (active) in [2]; -44.4% (active) in test [3]; 6.3% (active) in test [4]; -4.87% (active) in test [5]; 10.1% in test [6]. Also, the results for the growth in test [7], in [8] and in test [9] were -18.8% (active), 9.71% (active) and -43.9% (active), respectively.

For the molecule `O/N=C(\CSc1nnc(-c2c[nH]c3ccccc23)n1-c1ccccc1)c1ccc(Br)cc1`, the growth in test [1] was 5.96% (active); in [2], -72.7% (active); in test [3], -100% (active); in [4], -86.3% (active); in [5] it was -42.5% (active); in [6] it was -36.3% (active). In addition, the growth in test [7] was -66.5% (active); in test [8], 2.11% (active); in [9] it was -94.5% (active).

As for `CCOP(=O)(OCC)O[C@H]1CCC(=O)[C@@H]2[C@H]1[C@H]1C[C@@H]3[C@@]4(C)CCCC(C)(C(=O)OC)[C@@H]4CC[C@@]23C=C1C(C)C` (stereo not given in full), the growth in test [1] is 42.1%; in test [2] it was 54.9%; in [3], 52%; in test [4], 56.1%; in test [5], 33.2%; in [6], 32.8%. The growth is 58.9% in test [7], 50.9% in test [8] and 7.96% (active) in [9].

In the case of `Cc1ccc(/C(CSc2nnc(-c3c[nH]c4ccccc34)n2-c2ccccc2)=N/O)cc1`, the growth in test [1] is -47.3% (active); in test [2], -75.5% (active); in test [3], -100% (active); in test [4] it was -80.4% (active); in test [5], -55% (active); in test [6] it was 2.62% (active). Also, the growth was -41.9% (active) in test [7], 50.2% in test [8] and -88.8% (active) in test [9].
